Experiment [1] can be described thus: Viability qHTS for spleen associated tyrosine kinase inhibitor (SYKi) naive MV4-11 cells (AID 1963823). Also: nearly all actives have a fitted effect of over 40% in size. The note with it: MV4-11 AML viability, CellTiter-Glo luminescence, 72 h; series mostly up to 45 µM. In short, it runs like this:
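Luminescence from CellTiter-Glo, developed 10 min at room temperature, gave viability of MV4-11 cells never exposed to SYK inhibitor. Cells (500/well) had been incubated with compounds for 72 hr under standard culture conditions.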
A general note: In qHTS, concentration-response curves come from the screen itself.

Experiment [2] in a line: Viability qHTS for spleen associated tyrosine kinase inhibitor (SYKi) drug resistant MV4-11 cells (AID 1963824). Also: nearly all actives have a fitted effect of over 35% in size. The note with it: SYKi-resistant MV4-11 viability, CellTiter-Glo, 72 h; series mostly up to 45 µM. In short, it runs like this:
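SYK-inhibitor-resistant MV4-11 AML cells were seeded at 500 per well onto compound and cultured 72 hours (37 °C, 5% CO2). CellTiter-Glo was then added, and after 10 min at room temperature, luminescence gave viability.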

Results filed as inconclusive are left out. Values without a mark were called inactive. Calls of active or inactive are those of the source. Calls follow the shape of the dose curve; as a rule, active = well fitted cell-killing curve with a large enough effect; inconclusive = small, poorly fitted or top-dose-only effect, or effect the other way; inactive = no such curve, though single readings can be large or run the other way.
Potency is read from the fitted curve at half-maximal effect.

`CC(=O)c1c(C)cccc1O[C@@H]1O[C@H](CO)[C@@H](O)[C@H](O)[C@H]1O`: the Potency result in experiment [1] and in experiment [2] was “inactive” in each case.
Take `CC1(C)CC[C@]2(C(=O)O)CC[C@]3(C)C(=CCC4[C@@]5(C)CC[C@H](O[C@@H]6O[C@H](C(=O)O)[C@@H](O[C@@H]7OC[C@@H](O)[C@H](O)[C@H]7O)[C@H](O)[C@H]6O)C(C)(C)C5CC[C@]43C)C2C1O` (some centres not stated): the Potency result in experiment [1] and in experiment [2] was “inactive” each time.
Turning to `CC(=O)C=C=C1C(C)(C)CC(O)CC1(C)O[C@@H]1O[C@H](CO[C@H]2OC[C@](O)(CO)[C@H]2O)[C@@H](O)[C@H](O)[C@H]1O` (some centres not stated), the Potency entry in experiment [1] and in experiment [2] was “inactive” each time.
Take `C=C[C@]1(C)C[C@H](O)[C@@H]2[C@H](OC(=O)[C@@H]2C)C1/C(C)=C/O[C@@H]1O[C@H](CO)[C@@H](O)[C@H](O)[C@H]1O` (some centres not stated): the Potency entry in experiment [1] and in experiment [2] was “inactive” in each case.
Consider `CC(CO)C1CCC2(C)CC3C(CO)CC(O)C3C(C)(O)C/C=C/12` (configuration not stated), for which the Potency entry in experiment [1] and in experiment [2] was “inactive” throughout.
Regarding `COC(=O)C1=CO[C@@H](O[C@@H]2O[C@H](CO)[C@@H](O)[C@H](O)[C@H]2O)[C@@H]2[C@@H](C(=O)O)CC[C@H]12`, the Potency result in experiment [1] and in experiment [2] was “inactive” in each case.
On to `C=C(C=O)[C@]1(O)C[C@@]2(C)C(=CC1=O)C=C[C@H](OC(=O)/C=C/C=C/[C@H](C)CC)[C@@H]2C`, for which the Potency in experiment [1] is 1.12 µM (active); in experiment [2], 0.796 µM (active).
For the compound `CCC[C@@]1(CCc2ccccc2)CC(O)=C([C@H](CC)c2cccc(NS(=O)(=O)c3ccc(C(F)(F)F)cn3)c2)C(=O)O1`, the Potency was 20.6 µM (active) in experiment [1] and 23.1 µM (active) in experiment [2].
In the same order, the values of `COc1cc(Nc2cnc(C#N)c(O[C@H](C)CN(C)C)n2)ncc1-c1cnn(C)c1` are 0.934 µM (active) and 1.32 µM (active).
In the same order, the values of `O=C(OCC1=C[C@@H](O)[C@@H]2C=CO[C@@H](O[C@@H]3O[C@H](CO)[C@@H](O)[C@H](O)[C@H]3O)[C@H]12)c1ccc(O)cc1` are “inactive” and “inactive”.
For the compound `CONC(=O)c1ccccc1Nc1cc(Nc2cc(C)nn2C(C)C)ncc1Cl`, the Potency in experiment [1] is 6.61 µM (active); in experiment [2], 13.2 µM (active).
Take `CC1=C(C)C(=O)C(CCCCC#CCCCC#CCO)=C(C)C1=O`: the Potency in experiment [1] was 11.9 µM (active); in experiment [2], 13.3 µM (active).
For `O=C(OC[C@H]1O[C@H](O[C@]2(CO)O[C@H](CO)[C@@H](O)[C@@H]2O)[C@H](O)[C@@H](O)[C@@H]1O)c1ccccc1`, in that order: “inactive” and “inactive”.
In the case of `C=C1CCC2C(C(C)(C)O)CCC2(C)CC(O)C(=C)CCC1O` (configuration not stated), the Potency in experiment [1] was 9.04 µM (active); in experiment [2] it was 11.4 µM (active).
For `O=C(COc1ccc(C(=O)c2ccccc2)cc1)NC1CCN(Cc2ccccc2)CC1`, in that order: 9.2 µM (active) and 7.31 µM (active).
In the same order, the values of `Oc1cc(CNC(=S)/C=C/c2cc(O)c(O)c(Br)c2)cc(O)c1O` are 1.84 µM (active) and 1.84 µM (active).
For `C[C@@H]1O[C@@H](O[C@H]2[C@H](O)[C@@H](O)[C@H](OC[C@H]3O[C@@H](OC(=O)[C@]45CCC(C)(C)C[C@H]4C4=CCC6[C@@]7(C)C[C@@H](O)[C@H](O)[C@@](C)(CO)C7[C@H](O)C[C@@]6(C)[C@]4(C)CC5)[C@H](O)[C@@H](O)[C@@H]3O)O[C@@H]2CO)[C@H](O)[C@H](O)[C@H]1O` (some centres not stated), the viability (% of control) in experiment [1] was 86.1% [at 9.25 µM]. The viability, % of control in experiment [2] is 79.5% [at 9.25 µM].
Consider `O=C(O)CCc1cc2ccoc2cc1O[C@@H]1O[C@H](CO)[C@@H](O)[C@H](O)[C@H]1O`, for which the Potency entry in experiment [1] and in experiment [2] was “inactive” throughout.
Regarding `CCCCCCCCCCCCC/C=C/[C@@H](O)[C@H](CO)N(C)C`, in experiment [1], the viability (% of control) is 70.8% [at 4.97 µM]. Moreover, in experiment [2], the viability, % of control was 82.6% [at 4.97 µM].
As to `Cn1c(=O)c2nc(/C=C/c3cccc(Cl)c3)n(C)c2n(C)c1=O`, the Potency result in experiment [1] and in experiment [2] was “inactive” in each case.
For `CC1(C)CC2C(O)C3=C(CC(C)(O)C2C1)C(=O)OC3O` (configuration not stated), the Potency entry in experiment [1] and in experiment [2] was “inactive” each time.
With `COc1cc2c(cc1OC)CN(C(=O)/C=C/c1c(-c3ccccc3)n(C)c3ncccc13)CC2`, the Potency was 2.59 µM (active) in experiment [1] and 3.66 µM (active) in experiment [2].
For `Oc1ccc2c(c1)OCC1(O)Cc3cc(O)c(O)cc3C21` (configuration not stated), in that order: 3.66 µM (active) and 3.66 µM (active).
On to `CCn1cc(C2=NOC(C(=O)Nc3c(C)n(C)n(-c4ccccc4)c3=O)C2)c(C)n1` (configuration not stated), for which the Potency entry in experiment [1] and in experiment [2] was “inactive” each time.
Regarding `CC(=O)OCC1=C[C@H](O)[C@@H]2C(C(=O)O)=CO[C@@H](O[C@@H]3O[C@H](CO)[C@@H](O)[C@H](O)[C@H]3O)[C@H]12`, the Potency result in experiment [1] and in experiment [2] was “inactive” in each case.
`CC1(CO)CCCC2(C)C1C(OC(=O)c1ccccc1)CC1C(=O)OCC12O` (configuration not stated): the Potency entry in experiment [1] and in experiment [2] was “inactive” in each case.
With `C=C1CC23CC1CCC2C12OC(=O)C(C)(C(O)C(O)C1O)C2C3C(=O)O` (configuration not stated), the Potency result in experiment [1] and in experiment [2] was “inactive” in each case.
On to `CC1(CO)CC[C@]2(C(=O)O[C@@H]3O[C@H](CO)[C@@H](O)[C@H](O)[C@H]3O)CC[C@]3(C)C(=CCC4[C@@]5(C)CC[C@H](O[C@@H]6O[C@H](C(=O)O)[C@@H](O)[C@H](O)[C@H]6O)C(C)(C)C5CC[C@]43C)C2C1` (some centres not stated), for which, in experiment [1], the viability (% of control) was 87.4% [at 9.25 µM]. The viability, % of control in experiment [2] was 104% [at 9.25 µM].
As for `CC(OC1OCCN(Cc2n[nH]c(=O)[nH]2)C1c1ccc(F)cc1)c1cc(C(F)(F)F)cc(C(F)(F)F)c1` (configuration not stated), the figures for the Potency in experiment [1] and in experiment [2] were 9.2 µM (active) and 5.8 µM (active), respectively.
On to `CC1=CCC(C(C)(C)O[C@@H]2O[C@H](CO[C@@H]3O[C@@H](C)[C@H](O)[C@@H](O)[C@H]3O)[C@@H](O)[C@H](O)[C@H]2O)CC1` (some centres not stated), for which the Potency result in experiment [1] and in experiment [2] was “inactive” throughout.
As to `O=C(CC1NCCC[C@H]1O)Cn1cnc2cc(Br)c(Cl)cc2c1=O` (some centres not stated), the Potency result in experiment [1] and in experiment [2] was “inactive” each time.
Take `C[C@@]12C[C@]3(O)O[C@H](O1)[C@]1(COC(=O)c4ccccc4)[C@H]3C[C@@]12O[C@@H]1O[C@H](COC(=O)c2ccccc2)[C@@H](O)[C@H](O)[C@H]1O`: the Potency result in experiment [1] and in experiment [2] was “inactive” each time.
For `COc1cc(N2CCC(O)CC2)ccc1Nc1nc(Nc2ccccc2S(=O)(=O)C(C)C)c2[nH]cnc2n1`, the results for the Potency in experiment [1] and in experiment [2] were 1.3 µM (active) and 2.06 µM (active), respectively.
Regarding `COc1ccc(C[C@H](N)C(=O)N[C@@H]2[C@H](O)[C@H](n3cnc4c(N(C)C)ncnc43)O[C@@H]2CO)cc1`, the Potency in experiment [1] and in experiment [2] was 0.184 µM (active) each time.
Consider `C/C(=C\CO)CC/C=C(\C)C(=O)O[C@@H]1O[C@H](CO)[C@@H](O)[C@H](O)[C@H]1O`, for which the Potency entry in experiment [1] and in experiment [2] was “inactive” each time.
With `O=C(O)c1ccnc(-c2cc(C(=O)NCCc3ccccc3)ccn2)c1`, the Potency entry in experiment [1] and in experiment [2] was “inactive” each time.
Turning to `C[C@H](CCC(=O)O)[C@H]1CC[C@H]2[C@@H]3C[C@H](O)[C@@H]4C[C@H](O)CC[C@]4(C)[C@H]3CC[C@]12C`, the Potency entry in experiment [1] and in experiment [2] was “inactive” throughout.
Regarding `C[C@@H](O[C@H]1OCCN(Cc2n[nH]nc2CN(C)C)[C@H]1c1ccc(F)cc1)c1cc(C(F)(F)F)cc(C(F)(F)F)c1`, the Potency was 10.3 µM (active) in experiment [1] and 6.51 µM (active) in experiment [2].
For `CCCn1c(=O)c2[nH]c(-c3ccc(OCC(=O)O)cc3)nc2n(CCC)c1=O`, the Potency result in experiment [1] and in experiment [2] was “inactive” throughout.
With `CN(C)C(=O)COC(=O)c1cc(-c2ccc(C3CCNCC3)cc2)c2ccc(-c3ccc(C(F)(F)F)cc3)cc2c1`, the Potency is 4.61 µM (active) in experiment [1] and 5.17 µM (active) in experiment [2].
As to `COC(=O)N[C@H](C(=O)N1CCC[C@H]1c1ncc(-c2ccc(-c3ccc(-c4cnc([C@@H]5CCCN5C(=O)[C@@H](NC(=O)OC)C(C)C)[nH]4)cc3)cc2)[nH]1)C(C)C`, the Potency is 18.6 µM (active) in experiment [1] and 16.6 µM (active) in experiment [2].

The record behind these values is PubChem BioAssay (NCATS).
